Out of some 68,000 compounds screened, about 2,700 (4%) showed an effect of 50% or more. The full list was thinned out, with strong results kept by preference.
The compounds below were run on Plasmodium berghei (assay: Screen against P. berghei liver stage (PbLuc), transformed with Luciferase, at 2uM). Details: tested at 2 uM.
Type: functional, HepG2

Row | Structure (SMILES) | INHIBITION [%]
1 | COc1ccc(Cn2cc(C(=O)N(C)Cc3ccn[nH]3)nn2)cc1 | 20.71
2 | CN(C(=O)CC1=CCCCC1)C1CCCN(C2Cc3ccccc3C2)C1 (centres undefined) | -12.75
3 | c1ccc(CN2CCCC(CNc3ncnc4c3CCNCC4)C2)cc1 (centres undefined) | 29.87
4 | COC(=O)CC1CCCCN1CC(=O)Nc1cc(F)ccc1F (centres undefined) | 30.82
5 | CCC(=O)NCC(=O)NC(C)c1ccc(OCCC(C)C)cc1 (centres undefined) | -14.65
6 | Cc1ccc(CC(=O)N2CCOCC2c2ncon2)cc1 (centres undefined) | 54.99
7 | CCc1cnc(CNC(=O)NCCc2ccc(O)cc2)s1 | 47.59
8 | O=C(O)c1csc(S(=O)(=O)Nc2c(F)cccc2-n2cccn2)c1 | -51.5
9 | C[S+]([O-])c1nncn1CC(=O)c1ccc2c(c1)CCC2 (centres undefined) | 61.82
10 | COc1ccc(CCC(C)Nc2cccc(SC)c2)cc1 (centres undefined) | 2.5
11 | CC(C)Cc1cc(NC(=O)c2ccc3[nH]nnc3c2)n(C)n1 | 50.61
12 | Fc1ccc(CN2CCO[C@H]3[C@H](OCc4ccncc4)CC[C@@H]32)cc1 | 4.54
13 | Cc1[nH]n(C)c2nc(=O)cc(C(F)(F)C(F)(F)F)c1-2 | -69.92
14 | COc1ccc2c(c1)OCC(CNC(=O)c1cc[nH]c1C)C2 (centres undefined) | 23.79
15 | Cc1oc(-c2nc(C#N)c(NC(C)C)o2)cc1S(=O)(=O)N1CCCCC1 | 28.39
16 | CCOCC(O)CN1CCN(C(=O)c2cnc3n[nH]c(C)c3c2)CC1 (centres undefined) | 21.89
17 | Cc1ccc(F)c(NS(=O)(=O)c2cc3c(c(C(=O)O)c2)OCCO3)c1 | -45.83
18 | CCc1ccc(CN(C)c2ccc(-c3nc(COC)no3)cn2)nc1 | 10.65
19 | O=C1CC(c2ccccc2F)c2c(n3ccsc3nc2=O)N1 (centres undefined) | 25.47
20 | Fc1cc(Cl)cnc1N1CCCC(c2nccn2Cc2ccncc2)C1 (centres undefined) | 17.69
21 | Fc1ccc(N2CCOC3(COCCN(c4ncccn4)C3)C2)cc1 (centres undefined) | 26.31
22 | O=C(C1CCCCC1)N1CCC2(CCCN2CC2CC2)CC1 | 24.15
23 | CN(C)C(=O)CCN1CC(c2ccccc2)(c2ccccc2)CCC1=O | 64.08

Row | Structure (SMILES) | INHIBITION [%]
24 | NS(=O)(=O)c1cnn(CCC(=O)N(Cc2ccccc2)C2CC2)c1 | -102.2
25 | CN(C)S(=O)(=O)N1CCC2(CC1)CC(Oc1ccccn1)CO2 (centres undefined) | 56.78
26 | N#Cc1cccc(OCCN2CCCC2C(=O)N2CCSCC2)c1 (centres undefined) | 9.04
27 | CC(C)c1sc(Cl)nc1C(=O)N1CCN(c2ccccn2)CC1 | 20.42
28 | CS(=O)(=O)CCCNC1(c2cccc(Cl)c2)CCCC1 | 17.2
29 | Cc1nnc(SCCC(=O)N(C)Cc2ccc(F)cc2F)[nH]1 | 10.05
30 | CCC(=O)Nc1cccc(OCC(=O)N(C)Cc2nc(C)c[nH]2)c1 | 53.13
31 | CC(C)c1nc(C(=O)N2CCCC(N)CC2)cs1 (centres undefined) | -66.05
32 | Fc1cccc(-c2nc(CN3CCOC(Cn4cncn4)C3)co2)c1 (centres undefined) | 16.51
33 | CC(C)Cc1nc(CSCC(=O)N2CCC(C)CC2)no1 | -32.8
34 | CCn1c(C)nnc1CN(C)C1CCN(Cc2c(C)noc2C)C1 (centres undefined) | 4.72
35 | O=S1(=O)COCCN1Cc1ccc(Cl)c(Cl)c1 | -31.95
36 | CCS(=O)(=O)c1ccc2oc([C@H]3CCN(Cc4ccccc4)C3)nc2c1 | 55.66
37 | Cc1nc(CNC(=O)CCN2CCN(c3ccccc3)CC2)oc1C | -0.39
38 | Cn1cnc(S(=O)(=O)NCC2(O)CCOc3ccccc32)c1 (centres undefined) | 45.19
39 | Cc1nc(-c2ccc(S(=O)(=O)N3CCC4(CC3)OCCO4)cc2)co1 | 13.93
40 | O=C(NCc1cn2cccnc2n1)C1CC(=O)N(Cc2ccccn2)C1 (centres undefined) | 56.79
41 | CC(C)Oc1ncc(C(=O)N2CCC(N(C)C)CC2)cc1Cl | 55.36
42 | CCOc1ccccc1OC1CCN(C(=O)c2cc[nH]n2)CC1 | 7.54
43 | CC=C(C)C(=O)NS(=O)(=O)c1ccc(C(F)(F)F)cn1 | -31.15
44 | Cc1n[nH]c(C)c1NC(=O)CN1CCc2c(nc(C3CC3)n2C)C1 | 47.57
45 | CN1CCN(C(=O)C2(S(C)(=O)=O)CCCC2)Cc2ccccc21 | -21.76
46 | Cc1nc(C)c(C(=O)N2CCc3c(C)cccc32)o1 | 43.28

Row | Structure (SMILES) | INHIBITION [%]
47 | COC(=O)[C@H](CSC)Nc1nc(C2CCCC2)nc2c1cnn2C | 43.28
48 | Cc1[nH]nc(CCC(=O)N2CCOC(CCc3ccccc3)C2)c1C (centres undefined) | -18.99
49 | Cn1cc(-c2ncc3c(c2C(=O)O)CCN(Cc2ccco2)C3)cn1 | 2.26
50 | CCN1CCC2(C=C(C(=O)NC3CC3)c3ccccc32)CC1 | 57.95
51 | Cc1nn(C)c2cnn(Cc3ccc(C(=O)N4CCN(C)CC4)o3)c12 | 1.33
52 | O=C(NCCNS(=O)(=O)c1cccc(Cl)c1)C1CCCO1 (centres undefined) | 1.27
53 | CCNC(=O)[C@@H]1C[C@H](NC(=O)c2ccc(C)s2)CN1Cc1ccc(C)o1 | -12.44
54 | Cc1c(C(=O)NC2=NCCS2)cnn1-c1ccc(Br)cc1 | -23.27
55 | CCS(=O)(=O)NCc1cccnc1N1CCCC(O)C1 (centres undefined) | -5.31
56 | CC(C)(NCCCOc1ccc(C#N)cc1)c1nccs1 | 9.27
57 | CC(C)c1ccc(CS(=O)(=O)Cc2nc(N)nc(N(C)C)n2)cc1 | 64.9
58 | O=C1NCCN1C1CCCN(Cc2coc(-c3ccc(F)cc3)n2)C1 (centres undefined) | 60.21
59 | O=C(c1ccoc1)N1CC[C@H]2C[C@@H](c3ccncn3)O[C@@H]2C1 | 43.71
60 | O=C(NCC1CCN(Cc2ccsc2)CC1)NC1CC1 | -18.04
61 | O=C(c1nc(=O)[nH][nH]1)N1CCCCCC1 | 33.9
62 | COCCN(Cc1cnn(C)c1)Cc1ccc(C)o1 | 12.58
63 | COC(=O)c1ccc(C(=O)NS(=O)(=O)c2cncc(Br)c2)cc1 | -8.83
64 | CCc1ccc(O)c(C(=O)N2CCCN(CC(=O)N(CC)CC)CC2)c1 | 46.3
65 | Cc1nnsc1CN(C)Cc1ccc(C(=O)Nc2sccc2C#N)cc1 | 67.28
66 | Cc1cc(C)nc(N2CCC(NCCSc3nnnn3C)CC2)n1 | -25.72
67 | Cc1cccc(CN2C[C@@H]3COC[C@]3(CNC(=O)c3ccccc3)C2)n1 | 59.04
68 | O=C(Nc1ccc(-c2ccccc2)cc1)N1C[C@@H]2CNC[C@]2(C(=O)O)C1 | 51.42
69 | Cc1n[nH]c(C)c1CNC(=O)N(Cc1ccccc1)CC(C)(C)O | -16.94

From ChEMBL document CHEMBL4513216, “Probing the Open Global Health Chemical Diversity Library for Multistage-Active Starting Points for Next-Generation Antimalarials” (ACS Infect Dis, 2020)
